Experimental data from the supplement of paper PMC7156485.

Experiments:
Details in all cases: concentration: 10 µM; 24 h
HCC1569 [1] = test: cell number relative to DMSO (% of DMSO); higher = more cells (less growth inhibition / toxicity)
How it was run: (§1)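 Six fields per well were imaged at ×10 after the cells were fixed in 3.7% formaldehyde and stained with a rabbit anti-H1.0 antibody, an AlexaFluor 647 secondary and DAPI. The HCC1569 and TDF cells had been plated at 800 per well in 384-well plates (RPMI, 10% FBS) and treated in triplicate with compounds at 10 µM for 24 h at 37 °C. The values are the median of replicates of H1.0 nuclear intensity or cell number, as percent of the plate control. Smoothing for positional effects was applied to HCC1569 data.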

TDF [2] = test: as above
How it was run: as §1

TDF [3] = test: H1.0 immunofluorescence intensity relative to DMSO (% of DMSO); higher = stronger H1.0 induction, active = 120 or more
How it was run: as §1

HCC1569 [4] = test: H1.0 immunofluorescence intensity relative to DMSO (% of DMSO); higher = stronger H1.0 induction, active = 140 or more
How it was run: as §1
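Throughout, for H1.0 immunofluorescence intensity relative to DMSO: TDF is a line of transformed human dermal fibroblasts of mesenchymal origin.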
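Throughout, for cell number relative to DMSO: TDF denotes transformed human dermal fibroblasts of mesenchymal origin.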

For `CN1C2CCC1CC(O)C2` (stereo unspecified) [Tropine], which cell number (HCC1569 [1]) is on record?
The cell number was 102.

What about the cell number (TDF [2]) of the same compound?
The cell number was 104.

What about the H1.0 immunofluorescence intensity (TDF [3]) of the same compound?
Its H1.0 immunofluorescence intensity is 96.1 (inactive).

What about the H1.0 immunofluorescence intensity (HCC1569 [4]) of the same compound?
The H1.0 immunofluorescence intensity was 90 (inactive).

What does the source list for `O=C1C=C2C(=CCOC2O)O1` (stereo unspecified) [Patulin]?
cell number (HCC1569 [1]): 22.4; cell number (TDF [2]): 8.4; H1.0 immunofluorescence intensity (TDF [3]): 224 (active); H1.0 immunofluorescence intensity (HCC1569 [4]): 132 (inactive)

How did the cell number (HCC1569 [1]) turn out when `CNC(=O)OCC[N+](C)(C)C.[Cl-]` [Methylcarbamylcholine chloride] was run?
The cell number was 101.

And the cell number (TDF [2])?
The cell number was 92.5.

And the H1.0 immunofluorescence intensity (TDF [3])?
The H1.0 immunofluorescence intensity was 99.2 (inactive).

And the H1.0 immunofluorescence intensity (HCC1569 [4])?
Its H1.0 immunofluorescence intensity is 95.8 (inactive).

Which results are given for `CNCCc1c[nH]c2ccc(O)cc12.O=C(O)C(=O)O` [N-omega-Methyl-5-hydroxytryptamine oxalate salt]?
cell number (HCC1569 [1]): 101; cell number (TDF [2]): 103; H1.0 immunofluorescence intensity (TDF [3]): 91 (inactive); H1.0 immunofluorescence intensity (HCC1569 [4]): 96.1 (inactive)

Which results are given for `CCC1(C2OC(C3OC(O)(CO)C(C)CC3C)CC2C)CCC(C2(C)CCC3(CC(O)C(C)C(C(C)C(OC)C(C)C(=O)[O-])O3)O2)O1.[Na+]` (stereo unspecified) [Monensin]?
cell number (HCC1569 [1]): 90.4; cell number (TDF [2]): 74.5; H1.0 immunofluorescence intensity (TDF [3]): 120 (active); H1.0 immunofluorescence intensity (HCC1569 [4]): 186 (active)

How did the cell number (HCC1569 [1]) turn out when `COc1cc2c(cc1OC)[C@H]1CC(=O)[C@H](CC(C)C)CN1CC2` was run?
The cell number was 106.

And the cell number (TDF [2])?
The cell number was 102.

And the H1.0 immunofluorescence intensity (TDF [3])?
The H1.0 immunofluorescence intensity was 88 (inactive).

And the H1.0 immunofluorescence intensity (HCC1569 [4])?
Its H1.0 immunofluorescence intensity is 96.4 (inactive).

Which results are given for `Cl.O=C(CCCN1CCC2(CC1)C(=O)N(CCc1ccc(N=C=S)cc1)CN2c1ccccc1)c1ccc(F)cc1` [N-(p-Isothiocyanatophenethyl)spiperone hydrochloride]?
cell number (HCC1569 [1]): 82.7; cell number (TDF [2]): 74; H1.0 immunofluorescence intensity (TDF [3]): 128 (active); H1.0 immunofluorescence intensity (HCC1569 [4]): 149 (active)

Which results are given for `C#CC1(O)CCC2C3CCC4=CC(=O)CCC4=C3C=CC21CC` (stereo unspecified) [Gestrinone]?
cell number (HCC1569 [1]): 99.4; cell number (TDF [2]): 100; H1.0 immunofluorescence intensity (TDF [3]): 91.2 (inactive); H1.0 immunofluorescence intensity (HCC1569 [4]): 112 (inactive)

With `Br.CC1NCCc2cc(O)c(O)cc21` (stereo unspecified) as the compound, how does the cell number (HCC1569 [1]) read?
The cell number was 100.

And the cell number (TDF [2])?
Its cell number is 93.9.

And the H1.0 immunofluorescence intensity (TDF [3])?
Its H1.0 immunofluorescence intensity is 105 (inactive).

What about the H1.0 immunofluorescence intensity (HCC1569 [4]) of the same compound?
The H1.0 immunofluorescence intensity was 94.9 (inactive).
